Results: the supplement of paper PMC11732987, “Enantioselective OTUD7B fragment discovery through chemoproteomics screening and high-throughput optimisation” (Communications Chemistry, 2025)
Unmarked numbers belong to inactive results.

compound: OC1CN(Cc2sccc12)C(=O)CCl; test: log2 ratio of Biotin-Ahx-Ub-VS probe labelling (compound/DMSO); higher = less target engagement, active = hit call of the paper (q ≤ 0.05, log2 ratio ≤ -1); settings: compound concentration: 50uM; treatment time: 3 h
Experimental: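 Round 2 competitive ABPP in HEK293T lysate. Purified HTC-D2B compounds were tested at 50 and 200 µM for 3 h, followed by Biotin-Ahx-Ub-VS enrichment and diaPASEF LC-MS/MS. Values are the average log2 ratio (compound/DMSO) from an unpaired t-test (n=3 treated, n=26 DMSO).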

UniProt Q8TE49, sequence (Q8TE49 whole entry): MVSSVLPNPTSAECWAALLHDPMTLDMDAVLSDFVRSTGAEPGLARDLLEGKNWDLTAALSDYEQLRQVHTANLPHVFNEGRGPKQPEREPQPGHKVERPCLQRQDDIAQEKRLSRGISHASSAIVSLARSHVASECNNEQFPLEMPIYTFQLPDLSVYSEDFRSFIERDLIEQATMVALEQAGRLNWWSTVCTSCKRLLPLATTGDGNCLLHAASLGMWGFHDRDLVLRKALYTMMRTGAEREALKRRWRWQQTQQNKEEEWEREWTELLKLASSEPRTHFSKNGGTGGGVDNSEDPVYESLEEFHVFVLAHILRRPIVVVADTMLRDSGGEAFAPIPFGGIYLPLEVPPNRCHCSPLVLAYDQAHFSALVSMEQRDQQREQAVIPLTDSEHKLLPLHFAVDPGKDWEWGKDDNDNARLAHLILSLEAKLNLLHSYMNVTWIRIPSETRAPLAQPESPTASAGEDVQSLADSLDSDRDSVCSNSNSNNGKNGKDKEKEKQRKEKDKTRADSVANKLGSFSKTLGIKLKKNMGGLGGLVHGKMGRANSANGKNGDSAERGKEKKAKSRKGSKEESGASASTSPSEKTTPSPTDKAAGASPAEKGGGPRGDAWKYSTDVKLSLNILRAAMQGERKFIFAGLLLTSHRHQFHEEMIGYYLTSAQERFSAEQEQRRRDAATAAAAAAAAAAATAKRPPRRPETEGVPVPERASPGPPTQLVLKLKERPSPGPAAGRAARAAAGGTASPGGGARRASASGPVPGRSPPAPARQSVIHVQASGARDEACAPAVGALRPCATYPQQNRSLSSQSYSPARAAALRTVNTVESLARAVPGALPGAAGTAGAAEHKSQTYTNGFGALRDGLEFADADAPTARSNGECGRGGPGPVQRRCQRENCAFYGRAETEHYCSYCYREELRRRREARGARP
UniProt Q70EL2, sequence (Q70EL2 whole entry): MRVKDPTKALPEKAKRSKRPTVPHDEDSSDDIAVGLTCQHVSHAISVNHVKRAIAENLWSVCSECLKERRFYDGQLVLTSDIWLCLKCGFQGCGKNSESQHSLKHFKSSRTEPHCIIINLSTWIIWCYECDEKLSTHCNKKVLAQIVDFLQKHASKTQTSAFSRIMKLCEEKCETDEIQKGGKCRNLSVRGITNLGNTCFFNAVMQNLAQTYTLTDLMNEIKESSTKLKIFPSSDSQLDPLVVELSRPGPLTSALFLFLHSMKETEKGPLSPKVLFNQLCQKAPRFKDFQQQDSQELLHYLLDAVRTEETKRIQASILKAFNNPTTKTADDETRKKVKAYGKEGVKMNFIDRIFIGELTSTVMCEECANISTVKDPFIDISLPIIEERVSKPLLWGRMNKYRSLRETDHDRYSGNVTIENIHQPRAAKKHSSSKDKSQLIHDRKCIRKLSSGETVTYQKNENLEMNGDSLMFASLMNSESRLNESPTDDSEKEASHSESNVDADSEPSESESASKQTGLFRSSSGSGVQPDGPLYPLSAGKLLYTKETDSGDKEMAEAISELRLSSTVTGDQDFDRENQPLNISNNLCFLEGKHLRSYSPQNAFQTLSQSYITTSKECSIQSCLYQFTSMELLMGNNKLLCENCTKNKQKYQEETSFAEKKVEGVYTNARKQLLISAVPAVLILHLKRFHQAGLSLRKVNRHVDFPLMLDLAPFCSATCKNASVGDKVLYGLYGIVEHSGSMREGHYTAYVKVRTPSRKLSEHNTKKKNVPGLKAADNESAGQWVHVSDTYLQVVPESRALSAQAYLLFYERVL
UniProt Q92905, sequence (Q92905 whole entry, looked up): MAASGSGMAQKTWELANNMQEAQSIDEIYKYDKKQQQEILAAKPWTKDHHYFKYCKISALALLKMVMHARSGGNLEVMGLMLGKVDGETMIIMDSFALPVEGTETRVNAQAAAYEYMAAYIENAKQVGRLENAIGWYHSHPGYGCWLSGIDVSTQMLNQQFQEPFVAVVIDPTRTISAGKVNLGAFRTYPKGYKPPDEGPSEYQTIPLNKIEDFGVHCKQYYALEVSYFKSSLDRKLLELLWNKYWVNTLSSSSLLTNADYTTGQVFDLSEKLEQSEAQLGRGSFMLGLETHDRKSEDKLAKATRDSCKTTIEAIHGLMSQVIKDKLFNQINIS
UniProt Q4G0A6, sequence (Q4G0A6 whole entry): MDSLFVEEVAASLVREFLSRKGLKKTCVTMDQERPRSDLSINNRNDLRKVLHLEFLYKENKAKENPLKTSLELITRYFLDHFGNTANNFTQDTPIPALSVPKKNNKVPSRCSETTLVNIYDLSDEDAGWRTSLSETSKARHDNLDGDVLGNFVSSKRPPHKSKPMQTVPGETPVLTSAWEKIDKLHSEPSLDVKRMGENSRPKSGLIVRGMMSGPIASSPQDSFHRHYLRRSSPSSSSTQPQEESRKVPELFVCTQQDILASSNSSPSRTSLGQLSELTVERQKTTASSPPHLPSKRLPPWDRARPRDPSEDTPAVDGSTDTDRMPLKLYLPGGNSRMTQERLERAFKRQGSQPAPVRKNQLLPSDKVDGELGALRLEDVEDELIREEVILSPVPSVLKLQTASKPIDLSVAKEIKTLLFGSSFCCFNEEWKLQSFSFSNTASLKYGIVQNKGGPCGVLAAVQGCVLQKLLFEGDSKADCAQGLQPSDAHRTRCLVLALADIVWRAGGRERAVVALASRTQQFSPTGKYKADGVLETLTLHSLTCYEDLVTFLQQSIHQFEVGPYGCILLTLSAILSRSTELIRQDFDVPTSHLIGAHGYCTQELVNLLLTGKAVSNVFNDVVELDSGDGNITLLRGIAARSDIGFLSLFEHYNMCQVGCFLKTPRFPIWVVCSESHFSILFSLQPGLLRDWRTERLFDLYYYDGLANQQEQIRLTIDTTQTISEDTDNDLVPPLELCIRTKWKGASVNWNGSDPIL
UniProt P45974, sequence (P45974 whole entry): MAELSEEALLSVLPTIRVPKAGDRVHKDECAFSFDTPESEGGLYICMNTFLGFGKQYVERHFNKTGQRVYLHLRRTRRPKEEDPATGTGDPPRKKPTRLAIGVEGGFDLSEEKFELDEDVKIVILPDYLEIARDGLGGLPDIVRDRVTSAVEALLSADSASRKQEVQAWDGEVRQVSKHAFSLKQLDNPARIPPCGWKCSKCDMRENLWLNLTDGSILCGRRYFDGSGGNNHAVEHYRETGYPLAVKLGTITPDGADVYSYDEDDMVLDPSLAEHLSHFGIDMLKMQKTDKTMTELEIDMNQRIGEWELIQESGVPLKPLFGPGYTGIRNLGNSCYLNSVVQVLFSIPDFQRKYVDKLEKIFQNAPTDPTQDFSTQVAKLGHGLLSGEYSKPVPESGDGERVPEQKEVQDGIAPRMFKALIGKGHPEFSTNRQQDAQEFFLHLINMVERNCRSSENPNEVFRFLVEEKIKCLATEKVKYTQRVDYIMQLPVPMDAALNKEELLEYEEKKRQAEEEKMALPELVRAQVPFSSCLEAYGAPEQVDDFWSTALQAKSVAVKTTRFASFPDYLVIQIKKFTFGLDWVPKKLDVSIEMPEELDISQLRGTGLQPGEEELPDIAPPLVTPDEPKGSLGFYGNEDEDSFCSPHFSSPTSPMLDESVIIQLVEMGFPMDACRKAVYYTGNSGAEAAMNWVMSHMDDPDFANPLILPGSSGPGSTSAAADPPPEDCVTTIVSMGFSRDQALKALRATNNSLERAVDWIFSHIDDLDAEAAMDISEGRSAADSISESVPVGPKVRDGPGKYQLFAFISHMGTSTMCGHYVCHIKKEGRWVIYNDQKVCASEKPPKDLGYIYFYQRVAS
UniProt O94966, sequence (O94966 whole entry): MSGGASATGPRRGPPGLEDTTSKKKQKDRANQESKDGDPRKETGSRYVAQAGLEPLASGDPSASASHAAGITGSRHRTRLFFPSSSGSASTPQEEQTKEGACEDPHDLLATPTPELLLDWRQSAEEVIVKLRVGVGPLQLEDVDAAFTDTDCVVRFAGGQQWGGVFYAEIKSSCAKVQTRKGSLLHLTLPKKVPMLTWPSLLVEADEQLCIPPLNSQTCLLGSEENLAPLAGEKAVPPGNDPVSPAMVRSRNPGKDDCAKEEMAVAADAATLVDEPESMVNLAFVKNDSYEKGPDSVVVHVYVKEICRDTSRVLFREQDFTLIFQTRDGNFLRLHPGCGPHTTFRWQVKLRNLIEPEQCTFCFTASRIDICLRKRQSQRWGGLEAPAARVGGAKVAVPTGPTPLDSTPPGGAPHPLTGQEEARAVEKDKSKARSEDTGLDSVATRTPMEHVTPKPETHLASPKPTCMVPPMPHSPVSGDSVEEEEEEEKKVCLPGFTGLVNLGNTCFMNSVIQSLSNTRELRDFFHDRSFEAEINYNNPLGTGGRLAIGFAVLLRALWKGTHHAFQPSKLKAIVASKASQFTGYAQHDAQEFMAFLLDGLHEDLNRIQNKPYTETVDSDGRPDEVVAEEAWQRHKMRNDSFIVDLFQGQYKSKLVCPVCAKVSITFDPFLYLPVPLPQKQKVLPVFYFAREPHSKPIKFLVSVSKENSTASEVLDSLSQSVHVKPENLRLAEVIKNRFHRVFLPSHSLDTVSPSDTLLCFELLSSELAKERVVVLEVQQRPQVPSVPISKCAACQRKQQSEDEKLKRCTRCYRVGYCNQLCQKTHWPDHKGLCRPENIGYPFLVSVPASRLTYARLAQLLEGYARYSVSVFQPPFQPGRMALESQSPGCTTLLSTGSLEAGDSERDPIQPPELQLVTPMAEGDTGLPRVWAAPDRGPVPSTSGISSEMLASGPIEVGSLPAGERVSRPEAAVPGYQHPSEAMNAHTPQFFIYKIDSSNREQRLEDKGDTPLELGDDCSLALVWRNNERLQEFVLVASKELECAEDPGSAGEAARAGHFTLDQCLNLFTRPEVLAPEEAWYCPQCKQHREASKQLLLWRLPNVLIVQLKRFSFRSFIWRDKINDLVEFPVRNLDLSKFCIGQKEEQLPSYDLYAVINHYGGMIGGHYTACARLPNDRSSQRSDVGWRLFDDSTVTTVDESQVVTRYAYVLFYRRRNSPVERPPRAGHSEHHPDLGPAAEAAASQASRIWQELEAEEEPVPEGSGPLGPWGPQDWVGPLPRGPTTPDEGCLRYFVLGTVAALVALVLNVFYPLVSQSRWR

Target	log2 ratio of Biotin-Ahx-Ub-VS probe labelling
USP12 (UniProt O75317)	-0.0752
USP4 (UniProt Q13107)	-0.154
MINDY4 (UniProt Q4G0A6)	0.0365
UniProt P51784	0.0374
USP19 (UniProt O94966)	-0.389
USP9X (UniProt Q93008)	0.00293
USP5 (UniProt P45974)	0.084
PRPF8 (UniProt Q6P2Q9)	0.0584
USP24 (UniProt Q9UPU5)	-0.165
USP22 (UniProt Q9UPT9)	0.0108
USP10 (UniProt Q14694)	-0.166
UniProt Q8TE49	-1.87 (active)
USP14 (UniProt P54578)	-0.385
USP34 (UniProt Q70CQ2)	-0.156
OTUD6B (UniProt Q8N6M0)	-0.139
USP8 (UniProt P40818)	-0.266
COPS5 (UniProt Q92905)	0.136
OTUB1 (UniProt Q96FW1)	0.196
UniProt Q70EL2	0.0417
UniProt Q5T2D3	-0.17

same assay, conditions: compound concentration: 200uM; treatment time: 3 h

Target	log2 ratio of Biotin-Ahx-Ub-VS probe labelling
USP12 (UniProt O75317)	-0.294
USP4 (UniProt Q13107)	0.0977
MINDY4 (UniProt Q4G0A6)	0.686
UniProt P51784	-0.0603
USP19 (UniProt O94966)	-0.703
USP9X (UniProt Q93008)	-0.116
USP5 (UniProt P45974)	0.198
PRPF8 (UniProt Q6P2Q9)	0.0922
USP24 (UniProt Q9UPU5)	-0.557
USP22 (UniProt Q9UPT9)	-0.267
USP10 (UniProt Q14694)	-0.00161
UniProt Q8TE49	-2.68 (active)
USP14 (UniProt P54578)	-0.604
USP34 (UniProt Q70CQ2)	-0.0909
OTUD6B (UniProt Q8N6M0)	-0.239
USP8 (UniProt P40818)	-0.144
COPS5 (UniProt Q92905)	-0.0875
OTUB1 (UniProt Q96FW1)	-0.0449
UniProt Q70EL2	-0.242
UniProt Q5T2D3	-0.0768
